This is an account of results in PubChem BioAssay (NCATS).

Assay [1] is described as follows: UWB1.289 Cancer Cell Toxicity qHTS against the NCATS CANVASS Library (AID 1347347). Note: nearly all actives have a fitted effect of over 60% in size. Note: potency is the fitted concentration of half-maximal effect. In outline:
(§1)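 Per well, 1000 cells; exposure 72 h with compound at 11 final concentrations; readout CellTiter-Glo luminescence.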
Background: In qHTS, concentration-response curves come from the screen itself.

Assay [2] in a line: SW1088 Cancer Cell Toxicity qHTS against the NCATS CANVASS Library (AID 1347350). Note: nearly all actives have a fitted effect of over 75% in size. Note: potency is the fitted concentration of half-maximal effect. The gist of the method:
as §1

Assay [3] in a line: A2780 Cisplatin Sensitive Ovarian Cancer Cell Toxicity qHTS against the NCATS CANVASS Library (AID 1347353). Note: nearly all actives have a fitted effect of over 60% in size. Note: potency is the fitted concentration of half-maximal effect. In outline:
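Cells are plated at 750 per well and rest for 4 hours. Compounds are added across eleven concentrations, and incubated 72 hours before ATP is quantified by luminescence.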

The nature of assay [4]: UWB1.289-WTBRCA1 Cancer Cell Toxicity qHTS against the NCATS CANVASS Library (AID 1347354). Note: potency is the fitted concentration of half-maximal effect. The gist of the method: (§2)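 First, 1000 cells go into each well and rest for 4 hours. Next, an 11-point dilution range is pinned in. Plates then incubate 72 hours before CellTiter-Glo addition and luminescence reading.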
Assay [5] in a line: HEK-293 Cancer Cell Toxicity qHTS against the NCATS CANVASS Library (AID 1347355). For outcome: series mostly up to about 46 µM. Note: nearly all actives have a fitted effect of over 65% in size. Note: potency is the fitted concentration of half-maximal effect. The gist of the method: as §2
Assay [6] relates to NAD(P)H diaphorase (Clostridium kluyveri). Briefly: Diaphorse counterscreen qHTS: Assay Interference Panel against the NCATS CANVASS Library (AID 1347362). The gist of the method: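 Counterscreen for coupling-enzyme interference: resorufin fluorescence from resazurin/NADH turnover, read after 5 min at room temperature. Compounds were tested over an 11-point series after 15 min dark preincubation with diaphorase in PBS-Tween.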
Background: Counterscreens check selectivity or assay interference.

Assay [7] in a line: KB-8-5-11 Cancer Cell Toxicity qHTS against the NCATS CANVASS Library (AID 1347364). Note: nearly all actives have a fitted effect of over 75% in size. Note: potency is the fitted concentration of half-maximal effect. In outline: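 Terse: KB-8-5-11, 500 cells/well, 72 hr, 37C/5% CO2, 11-pt titration, CellTiter-Glo readout; confirmatory runs ± 1uM tariquidar in medium.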
A short description of assay [8]: SDT Cancer Cell Toxicity qHTS against the NCATS CANVASS Library (AID 1347365). Note: nearly all actives have a fitted effect of over 60% in size. Note: potency is the fitted concentration of half-maximal effect. In outline: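 Cytotoxicity is measured from cellular ATP: compounds in an 11-point concentration series are pinned onto SDT cells, incubated 72 hr at 37C, then CellTiterGlo is added and luminescence read.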
Assay [9] can be described thus: KB-3-1 Cancer Cell Toxicity qHTS against the NCATS CANVASS Library (AID 1347366). Note: nearly all actives have a fitted effect of over 75% in size. Note: potency is the fitted concentration of half-maximal effect. The gist of the method:
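Seed KB-3-1 cells at 500/well in DMEM with 10% FBS, add compounds, incubate 72 hr at 37C and 5% CO2, then add CellTiter-Glo and read luminescence after 10 minutes.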

A short description of assay [10]: qHTS for Hypoxia signaling pathway (HIF-1) antagonists against the NCATS CANVASS Library (AID 1347374). Note: nearly all actives have a fitted effect of over 60% in size. Note: potency is the fitted concentration of half-maximal effect. In outline: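 Antagonism scored as loss of CoCl2-driven (60 uM stock added) HRE beta-lactamase signal, read by CCF4 FRET at 460/530 nm. Compounds were tested in an 11-point series on ME-180 reporter cells for 17 hrs at 37C, with parallel CellTiter-Glo cytotoxicity.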

A short description of assay [11]: qHTS for Hypoxia signaling pathway (HIF-1) agonists against the NCATS CANVASS Library (AID 1347375). The gist of the method:
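Cells plated and rested 5 h, compounds pinned in DMSO across 11 concentrations, incubated 17 h at 37C, loaded with CCF4-AM for 2 h, fluorescence read at 460 and 530 nm, then CellTiter-Glo luminescence measured for viability and normalization.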

Assay [12] is described as follows: DH5-alpha competent E. coli microbial cell viability qHTS against the NCATS CANVASS Library (AID 1347377). Particulars: outcome: dose series up to 46.1 µM unless noted. In outline: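 Bacteria were dispensed at 0.2 OD, then compounds were pin-transferred. Plates were incubated overnight at 37C, after which BacTiter-Glo was added and luminescence measured 20 min later.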

Assay [13] can be described thus: qHTS for H2AX Agonists against the NCATS CANVASS Library (AID 1347378).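 Note: phospho-H2AX S139 level in CHO-K1 lysates by TR-FRET emission ratio.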 In outline:
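Following overnight seeding, CHO-K1 cells are incubated with a concentration series of compound for 3 hr at 37C (final DMSO 0.76%). Cells are then lysed, detection antibodies added, and emission ratio 665/620 nm recorded after 24 hr at room temperature.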

Assay [14] can be described thus: qHTS for Activators of p53 Stress Response Pathway screened against the NCATS CANVASS Library (AID 1347388). Note: potency is the fitted concentration of half-maximal effect. In outline: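 Beta-lactamase reporter driven by p53 response elements in HCT-116 cells, read as the 460 nm/530 nm emission ratio after CCF4 loading, following 16 h of exposure to an 11-point series. Cell viability was measured in the same wells by CellTiter-Glo luminescence.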

The nature of assay [15]: Secretion counterscreen for inhibitors of the SERCaMP assay screened against the NCATS CANVASS Library (AID 1347390).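 Note: light from luciferase secreted into medium read as a measure of general secretion.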 Note: potency is the fitted concentration of half-maximal effect. In outline: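 Counterscreen identifying compounds that disrupt secretion, using SH-SY5Y cells with a constitutively secreted Gaussia luciferase reporter. A 20 h compound exposure (top 77 uM) precedes luminescent detection with coelenterazine.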
Assay [16] in a line: qHTS for activators of dead-cell proteases activity screened against the NCATS CANVASS Library (AID 1347392).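 Note: luminescence from protease leaking out of membrane-damaged cells cleaving impermeant substrate; rising signal means more cytotoxicity.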 In outline:
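Luminescent dead-cell protease readout (AAF-aminoluciferin, 15 min, room temperature) after 5 h compound treatment of HepG2 cells (2000/well, pre-attached 18 h). Eleven concentrations.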

Assay [17] can be described thus: qHTS for inhibitors of Wild type Zika virus screened against the NCATS CANVASS Library (AID 1347396). Note: potency is the fitted concentration of half-maximal effect. In outline: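 Using ATP-based luminescence (CellTiter Glo), this screen scores rescue of Vero 766 cells from wild-type Zika killing at 72 h post-infection. Compounds are tested in a concentration series.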
The nature of assay [18]: Viability qHTS for inhibitors of the SERCaMP assay screened against the NCATS CANVASS Library (AID 1347400). Note: nearly all actives have a fitted effect of over 70% in size. Note: potency is the fitted concentration of half-maximal effect. In outline:
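Seed SH-SY5Y-GLuc SERCaMP MJH297 cells at 1000 per well, incubate 4 h, add compounds across an 11-point range, incubate 48 h at 37C, then add CellTiter-Glo and read luminescence.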

The nature of assay [19]: Redox Reaction Profiling qHTS: Assay Interference Panel against the NCATS CANVASS Library (AID 1347401). The gist of the method:
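Redox-cycling liability assessed as DTT-driven conversion of resazurin (5 uM, with 200 uM DTT, HEPES pH 7.3) to fluorescent resorufin. Fluorescence at 525/598 nm measured initially and after 15 min dark incubation.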

Assay [20] is described as follows: qHTS for inhibitors of ER calcium dysfunction: SERCaMP assay screened against the NCATS CANVASS Library (AID 1347393).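 Note: series mostly up to about 77 µM; lower secreted reporter signal means inhibitor of ER calcium depletion; nearly all actives have a fitted effect of over 40% in size.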 The gist of the method:
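Thapsigargin-induced ER calcium depletion drives GLuc-SERCaMP secretion from SH-SY5Y cells; compounds given 16 h beforehand were scored by lowered coelenterazine luminescence after 4 h challenge.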

Inconclusive results are not listed. Values without a mark were called inactive. Activity calls are given as the source filed them. Calls come from the whole dose curve; as a rule, active = well fitted curve in the direction sought with a large enough effect; inconclusive = small, poorly fitted or top-dose-only effect, or another doubt; inactive = no such curve, though single readings can be large; an effect the other way counts as inactive or inconclusive. Peptide text beside a SMILES is read from it. * marks the point of attachment. Octanoyl = CCCCCCCC(=O)*

With `CO[C@@H]1[C@H](O)[C@@H](C)O[C@@H](OC[C@@H]2C(C)OC(=O)/C=C/[C@H](C)C(O[C@@H]3O[C@H](C)CC4(OC(=O)O[C@@H]4C)C3O)[C@@H](C)CC(C)C(=O)CC[C@H]3OC23)[C@@H]1OC` (some centres undefined), the Potency result in assay [1], in assay [2], in [3], in [4], in assay [5] and in assay [6] was “inactive” throughout. Also, the Potency entry in assay [7], in assay [8], in [9], in assay [10], in [11] and in assay [13] was “inactive” each time. In addition, the Potency entry in [14], in [15], in [16], in assay [17], in assay [18] and in [19] was “inactive” throughout. Also, the result in [12] was inactive.
Regarding `C=C1C[C@@]23C=CC(=O)[C@@](C)(CCC(=O)Nc4c(O)ccc(C(=O)O)c4O)C2C[C@@H]1C(O)C3` (some centres undefined), the Potency entry in assay [1], in assay [2], in assay [3], in assay [4], in [5] and in assay [7] was “inactive” in each case. Moreover, the Potency result in assay [8], in [9], in [10], in assay [11], in assay [13] and in assay [14] was “inactive” each time. For the same molecule, the Potency entry in [15], in assay [16], in [20], in assay [17] and in assay [18] was “inactive” throughout. Moreover, the call in [12] was inactive.
Turning to `CO[C@@H]1C[C@@H](C[C@H]2CC[C@H](C)[C@H]([C@@H](C)C(=O)O)O2)O[C@]2(O[C@](C)([C@H]3CC[C@@](C)([C@@H]4O[C@@H]([C@H]5O[C@](C)(O)[C@H](C)C[C@@H]5C)C[C@@H]4C)O3)C[C@H]2C)[C@@H]1C`, the Potency in [1] was 3340 nM (active); in [2], 16.8 nM (active); in [3], 37.2 nM (active); in assay [4] it was 9410 nM (active); in assay [5], 296 nM (active); in assay [7], 5900 nM (active). The Potency in [8] is 93.5 nM (active); in [9], 14800 nM (active); in assay [10], 2110 nM (active); in assay [14], 3710 nM (active); in assay [15], 484 nM (active); in [17], 1040 nM (active). In assay [18], the Potency is 10700 nM (active). In addition, the Potency result in assay [13], in assay [16], in assay [20] and in [19] was “inactive” each time.
Regarding `CCCCCCCC(=O)N[C@@H](CC(C)C)C(=O)N[C@H](C=O)CCC(=O)O` (Octanoyl-Leu-Glu-aldehyde), the Potency entry in assay [1], in [2], in assay [3], in assay [4], in assay [5] and in [6] was “inactive” in each case. The Potency entry in assay [7], in assay [8], in [9], in assay [10], in [11] and in assay [13] was “inactive” throughout. Also, the Potency entry in [14], in [15], in assay [16], in assay [20], in [17] and in assay [18] was “inactive” throughout. For the same molecule, in [19], the Potency result was “inactive”. Besides, the molecule was classed as inactive in assay [12].
For the molecule `CC[C@@H]1C[C@@]2(CC)OC(=O)[C@@]3(CC)OC(=O)[C@@H]1[C@@H]23`, the Potency result in [1], in assay [2], in assay [3], in [4], in [5] and in assay [6] was “inactive” throughout. Moreover, the Potency result in [7], in assay [8], in assay [9], in assay [10], in assay [11] and in [13] was “inactive” each time. For the same molecule, the Potency entry in assay [14], in assay [15], in assay [16], in assay [20], in [17] and in assay [18] was “inactive” throughout. For the same molecule, the Potency result in assay [19] was “inactive”. Moreover, the outcome in assay [12] was inactive.
